NTR1 ag: agonists of human neurotensin receptor NTR1. P30989. NTR1-U2OS beta-arrestin-GFP spot imaging, agonist mode. activation, % at 20 µM. 0.17% of 330,000 active. AID 493036;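 active = activation at or above 40% of the spot to cytoplasm intensity ratio, with at least 20 cells analyzed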
Granule exo inh: lytic granule exocytosis inhibition; TALL-104 LAMP-1 surface exposure, flow cytometry; cells stimulated with thapsigargin and PMA; inhibition, % at 10 µM; 0.66% of 360,000 active; AID 651702;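 active = inhibition above about 55%, limit read from the data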
Beta2AR agonist: human beta-2 adrenergic receptor agonism by FAP; 0.43% of 340,000 active; Am2.2-beta2AR cells, FAP receptor internalization, flow cytometry; response, % (concentration not given with the values); AID 504454;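 active = response above a set limit, near 3 SD of response in nonfluorescent compounds, cut at about 42% in these data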
HTR2A ag: activates the mouse 5-HT2A serotonin receptor | activation, % at 7.6 µM | P35363 | 0.66% of 360,000 active | CHO-K1 mHTR2A beta-arrestin complementation, luminescence; percent of 30 µM serotonin response;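 active = activation above a run cutoff, the mean activation of all tested compounds plus 3 SD, cut at about 14% in these data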
Target sequence (P35363 whole entry, looked up): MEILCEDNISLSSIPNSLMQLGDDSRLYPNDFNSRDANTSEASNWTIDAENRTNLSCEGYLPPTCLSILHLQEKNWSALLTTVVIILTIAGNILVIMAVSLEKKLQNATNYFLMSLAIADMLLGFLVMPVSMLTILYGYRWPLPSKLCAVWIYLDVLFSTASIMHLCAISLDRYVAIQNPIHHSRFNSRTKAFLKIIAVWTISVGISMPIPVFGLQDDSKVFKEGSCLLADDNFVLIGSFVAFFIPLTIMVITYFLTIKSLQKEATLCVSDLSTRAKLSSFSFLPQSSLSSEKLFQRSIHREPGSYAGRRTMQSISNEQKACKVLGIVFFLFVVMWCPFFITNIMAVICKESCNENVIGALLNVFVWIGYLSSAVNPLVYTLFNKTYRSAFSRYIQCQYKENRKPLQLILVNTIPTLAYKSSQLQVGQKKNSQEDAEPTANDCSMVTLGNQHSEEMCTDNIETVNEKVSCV
ABHD5-PLIN5 inh: ABHD5-PLIN5 protein interaction inhibition; Q00G26+Q8WTS1; Split G. princeps luciferase complementation, luminescence, 4 h; inhibition, % at 4 µM; 0.78% of 360,000 active; AID 602281;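 active = inhibition above the mean inhibition across every tested compound plus 3 SD, cut at about 22% in these data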
OPRM1 ag: counter-screen for mouse HTR2A agonists: human mu opioid receptor agonists; 5.3% of 2,300 active; activation, % at 9.3 µM; shares compounds with HTR2A ag; U2OS OPRM1 beta-arrestin PathHunter, luminescence; DMSO 0%, DAMGO 9.3 µM 100%;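 active = mean activation above the mean of DMSO-only wells plus 3 SD, cut at about 0.5% in these data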
HTR2A ag conf: confirmation of mouse HTR2A serotonin receptor agonists | 19% of 2,300 active | AID 624381 | activation, % at 7.6 µM | CHO-K1 PathHunter beta-arrestin recruitment, luminescence; DMSO 0%, 30 µM serotonin 100% | shares compounds with HTR2A ag;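 active = mean activation across triplicates above the hit threshold derived in the original primary screen, cut at about 15% in these data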
Numbers stand for hits; . = inactive; / = no result shown. The list is not random: actives were taken first. Their share in the collection is about 2.3%.

SMILES	NTR1 ag	Granule exo inh	Beta2AR agonist	HTR2A ag	ABHD5-PLIN5 inh	OPRM1 ag	HTR2A ag conf
COc1cccc(C=Nc2ccc3c(c2)CCC3)c1O	.	.	.	15	.	.	.
COc1ccccc1CNc1nc(NCCN2CCNC2=O)c2sccc2n1	/	.	/	.	.	/	/
Cc1ccc(C)c(NS(=O)(=O)c2cc(C(=O)NCc3ccncc3)ccc2C)c1	.	.	.	.	.	/	/
O=C(Nc1ccnn1C1CCN(Cc2cccc(O)c2)CC1)C1CCCC1	.	.	.	.	.	/	/
OC(COc1ccc(OCC(O)CN2CCCCC2)cc1)CN1CCCCC1 (configuration not stated)	.	.	.	16.8	.	.	.
NS(=O)(=O)c1ccc(NC(=S)Nc2cc(Cl)c(Cl)cc2Cl)cc1	.	.	.	.	.	/	/
N#Cc1ccccc1Sc1ccccc1N	.	.	.	.	.	/	/
C/C(O)=C(/C=NCC(=O)O)C(=O)Nc1nccs1	.	.	.	.	.	/	/
COc1ccc(NC(=O)Cc2nc3ccccc3[nH]2)cc1	.	.	.	85	.	.	.
C=C(C)c1cccc(C(C)(C)NC(=O)Nn2cnnc2)c1	.	.	.	16.1	.	.	15.8
O=C(COC(=O)c1ccccc1)c1ccc(Br)cc1	.	.	.	.	.	/	/
C=C(C)c1cccc(C(C)(C)NC(=O)Nc2ccc(Cl)cn2)c1	.	.	.	30.4	.	.	17.9
COc1ccc(-c2c(C#Cc3ccsc3)c3cc(-c4ccc5c(c4)OCO5)ccc3n2C)cc1	.	.	.	.	.	/	/
Cc1cccc(OCCCC(=O)Nc2nccs2)c1C	.	.	.	.	.	/	/
CC1CCCN(C(=O)c2cc(S(=O)(=O)N3CCCCC3)c[nH]2)C1 (configuration not stated)	.	.	.	.	.	/	/
CCOC(=O)N1CCC(N(C(=O)Nc2ccc(Cl)c(Cl)c2)C(C)CC)CC1 (configuration not stated)	.	.	.	16	.	.	.
O=C(CC(C(=O)O)c1ccc(Cl)cc1)c1ccccc1 (configuration not stated)	.	.	.	.	.	/	/
O=C1CC(c2ccccc2F)c2cc3c(cc2N1)CCC3 (configuration not stated)	.	.	.	.	.	/	/
CCOC(=O)CCCNC(=O)COc1ccccc1C#N	.	.	.	19	.	.	.
COc1ccc(S(=O)(=O)NC(CC(C)C)C(=O)NC(C)c2cccs2)cc1 (configuration not stated)	.	.	.	.	.	/	/
CCOC(=O)c1cc(-c2ccccc2)n(CC2CC(c3ccc(OC)cc3)=NO2)n1 (configuration not stated)	.	.	.	.	.	/	/
O=C(COc1cc(Cl)c(Cl)cc1Cl)Nc1cccc(O)c1	.	.	.	22	.	.	.
Cc1nc2c([nH]1)C1(CCN(Cc3ccccc3)CC1)C(C#N)=C(N)O2	.	.	.	33	.	.	.
N#Cc1ccccc1C[C@H](N)C(=O)NC[C@H]1O[C@@H](n2ccc(N)nc2=O)[C@H](O)[C@@H]1O	/	.	/	29	.	.	.
N/C(=N/OC(=O)c1cccc([N+](=O)[O-])c1)c1cccc([N+](=O)[O-])c1	.	.	.	.	.	/	/
SMILES	NTR1 ag	Granule exo inh	Beta2AR agonist	HTR2A ag	ABHD5-PLIN5 inh	OPRM1 ag	HTR2A ag conf
COC(=O)[C@@]1(Cc2ccc(F)cc2)[C@H]2c3cc(C(=O)N(C)C)n(CCc4c[nH]c5ccc(O)cc45)c3C[C@H]2CN1C(=O)c1ccccc1	/	.	/	26	.	.	.
CC(C)Cc1cc(C(=O)Nc2sc3c(c2C#N)CCC3)no1	.	.	.	17	.	.	.
CC(=O)c1ccc(NC(=O)C(C)NCc2ccccc2Cl)cc1 (configuration not stated)	.	.	.	.	.	/	/
COC1=C/C(=C/c2c(O)c(C#N)c3ccccn23)C=CC1=O	.	.	.	20	.	.	.
CN(C)C(=O)C[C@@H]1C=C[C@@H](NC(=O)C2CCC2)[C@@H](CO)O1	/	.	/	.	.	/	/
O=c1cc(-c2ccccc2)oc2c1CCCC2	/	.	/	.	.	/	/

High-throughput results deposited in PubChem by several laboratories.
